Data as given in the supplement of paper PMC11732987, “Enantioselective OTUD7B fragment discovery through chemoproteomics screening and high-throughput optimisation” (Communications Chemistry, 2025).

Key:
Assay in all cases: log2 ratio of Biotin-Ahx-Ub-VS probe labelling (fragment/DMSO); higher = less target engagement (more negative = stronger competition), active = hit call of the paper (q ≤ 0.05, log2 ratio ≤ -1)
Settings in all cases: compound concentration: 200 uM; treatment time: 3 h
USP16 = USP16 (UniProt Q9Y5T5)
In short: (§1)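 Global-median-normalised Spectronaut label-free quantities were compared by unpaired t-test, and values are average log2 ratios of fragment over vehicle. Only proteins with ≥2 unique peptides were used. HEK293T lysate (495 µg per sample) was treated in triplicate with fragment at 200 µM or vehicle for 3 h and then with Biotin-Ahx-Ub-VS at 0.5 µM final for 1 h. Labelled DUBs were then NeutrAvidin-enriched, digested with LysC and trypsin, and run by diaPASEF LC-MS/MS.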

USP19 = target: T1, USP19 (UniProt O94966)
T1 sequence (whole entry): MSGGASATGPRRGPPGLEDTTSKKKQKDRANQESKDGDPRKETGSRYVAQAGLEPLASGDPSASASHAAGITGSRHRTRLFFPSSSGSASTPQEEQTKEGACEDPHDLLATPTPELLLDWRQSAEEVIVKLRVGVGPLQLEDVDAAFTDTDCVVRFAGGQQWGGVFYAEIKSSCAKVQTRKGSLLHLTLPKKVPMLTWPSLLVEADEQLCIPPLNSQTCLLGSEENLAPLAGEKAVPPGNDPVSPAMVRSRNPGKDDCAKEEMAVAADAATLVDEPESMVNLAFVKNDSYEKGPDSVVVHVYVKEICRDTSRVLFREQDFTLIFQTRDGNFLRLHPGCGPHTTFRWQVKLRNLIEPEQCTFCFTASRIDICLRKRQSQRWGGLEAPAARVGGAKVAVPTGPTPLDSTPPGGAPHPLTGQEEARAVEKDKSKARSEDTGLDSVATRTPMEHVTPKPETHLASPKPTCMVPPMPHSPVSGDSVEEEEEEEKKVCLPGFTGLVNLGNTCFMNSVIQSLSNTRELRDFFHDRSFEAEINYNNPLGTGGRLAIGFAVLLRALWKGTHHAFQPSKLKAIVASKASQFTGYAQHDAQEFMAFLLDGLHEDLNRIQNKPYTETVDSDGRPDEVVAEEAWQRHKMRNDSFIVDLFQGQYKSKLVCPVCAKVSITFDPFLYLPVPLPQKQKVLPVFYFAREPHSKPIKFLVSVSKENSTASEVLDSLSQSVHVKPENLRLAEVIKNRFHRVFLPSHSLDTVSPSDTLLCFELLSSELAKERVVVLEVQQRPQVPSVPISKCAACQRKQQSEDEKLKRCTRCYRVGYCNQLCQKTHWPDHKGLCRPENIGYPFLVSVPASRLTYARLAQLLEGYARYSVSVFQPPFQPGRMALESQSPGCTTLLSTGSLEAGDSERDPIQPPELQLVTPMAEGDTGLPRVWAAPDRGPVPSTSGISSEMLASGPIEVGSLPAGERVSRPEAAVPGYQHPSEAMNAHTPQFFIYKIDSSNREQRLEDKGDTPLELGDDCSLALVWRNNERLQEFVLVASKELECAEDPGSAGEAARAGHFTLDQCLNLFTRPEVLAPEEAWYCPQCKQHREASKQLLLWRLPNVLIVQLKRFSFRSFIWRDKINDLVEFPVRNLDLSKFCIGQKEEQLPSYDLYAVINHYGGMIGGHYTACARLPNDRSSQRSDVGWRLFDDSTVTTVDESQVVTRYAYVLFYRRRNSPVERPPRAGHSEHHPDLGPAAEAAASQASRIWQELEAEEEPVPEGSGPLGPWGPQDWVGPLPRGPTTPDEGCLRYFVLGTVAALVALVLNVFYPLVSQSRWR
In short: as §1

USP24 = USP24 (UniProt Q9UPU5)
In short: as §1

USP25 = target: T2, USP25 (UniProt Q9UHP3)
T2 sequence (whole entry): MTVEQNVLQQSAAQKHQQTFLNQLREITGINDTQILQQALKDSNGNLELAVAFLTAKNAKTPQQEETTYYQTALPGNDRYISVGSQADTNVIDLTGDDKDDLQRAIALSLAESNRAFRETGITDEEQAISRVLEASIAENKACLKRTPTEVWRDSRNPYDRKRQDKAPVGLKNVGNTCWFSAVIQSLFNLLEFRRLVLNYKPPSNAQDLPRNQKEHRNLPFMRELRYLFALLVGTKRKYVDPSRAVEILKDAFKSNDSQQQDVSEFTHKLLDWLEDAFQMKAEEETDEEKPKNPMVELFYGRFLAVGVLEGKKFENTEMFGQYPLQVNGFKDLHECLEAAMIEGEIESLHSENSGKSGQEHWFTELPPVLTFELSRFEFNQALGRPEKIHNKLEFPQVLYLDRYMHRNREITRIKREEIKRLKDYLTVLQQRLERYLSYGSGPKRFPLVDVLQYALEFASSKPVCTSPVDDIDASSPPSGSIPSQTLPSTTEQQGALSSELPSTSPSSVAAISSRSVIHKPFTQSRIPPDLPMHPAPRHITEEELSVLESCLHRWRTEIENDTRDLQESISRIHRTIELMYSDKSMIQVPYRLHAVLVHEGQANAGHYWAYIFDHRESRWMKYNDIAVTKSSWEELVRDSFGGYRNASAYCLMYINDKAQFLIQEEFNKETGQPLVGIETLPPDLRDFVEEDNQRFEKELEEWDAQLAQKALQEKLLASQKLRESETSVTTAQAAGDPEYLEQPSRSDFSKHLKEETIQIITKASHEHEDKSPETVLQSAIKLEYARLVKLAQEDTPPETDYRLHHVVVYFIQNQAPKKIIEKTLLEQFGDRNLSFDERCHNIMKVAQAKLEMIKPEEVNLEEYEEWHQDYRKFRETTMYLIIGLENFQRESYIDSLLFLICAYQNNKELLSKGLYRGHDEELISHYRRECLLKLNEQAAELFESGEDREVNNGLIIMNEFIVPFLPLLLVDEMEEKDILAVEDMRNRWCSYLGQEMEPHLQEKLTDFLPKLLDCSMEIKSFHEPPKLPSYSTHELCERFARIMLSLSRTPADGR
In short: as §1

USP28 = target: T3, USP28 (UniProt Q96RU2)
T3 sequence (whole entry): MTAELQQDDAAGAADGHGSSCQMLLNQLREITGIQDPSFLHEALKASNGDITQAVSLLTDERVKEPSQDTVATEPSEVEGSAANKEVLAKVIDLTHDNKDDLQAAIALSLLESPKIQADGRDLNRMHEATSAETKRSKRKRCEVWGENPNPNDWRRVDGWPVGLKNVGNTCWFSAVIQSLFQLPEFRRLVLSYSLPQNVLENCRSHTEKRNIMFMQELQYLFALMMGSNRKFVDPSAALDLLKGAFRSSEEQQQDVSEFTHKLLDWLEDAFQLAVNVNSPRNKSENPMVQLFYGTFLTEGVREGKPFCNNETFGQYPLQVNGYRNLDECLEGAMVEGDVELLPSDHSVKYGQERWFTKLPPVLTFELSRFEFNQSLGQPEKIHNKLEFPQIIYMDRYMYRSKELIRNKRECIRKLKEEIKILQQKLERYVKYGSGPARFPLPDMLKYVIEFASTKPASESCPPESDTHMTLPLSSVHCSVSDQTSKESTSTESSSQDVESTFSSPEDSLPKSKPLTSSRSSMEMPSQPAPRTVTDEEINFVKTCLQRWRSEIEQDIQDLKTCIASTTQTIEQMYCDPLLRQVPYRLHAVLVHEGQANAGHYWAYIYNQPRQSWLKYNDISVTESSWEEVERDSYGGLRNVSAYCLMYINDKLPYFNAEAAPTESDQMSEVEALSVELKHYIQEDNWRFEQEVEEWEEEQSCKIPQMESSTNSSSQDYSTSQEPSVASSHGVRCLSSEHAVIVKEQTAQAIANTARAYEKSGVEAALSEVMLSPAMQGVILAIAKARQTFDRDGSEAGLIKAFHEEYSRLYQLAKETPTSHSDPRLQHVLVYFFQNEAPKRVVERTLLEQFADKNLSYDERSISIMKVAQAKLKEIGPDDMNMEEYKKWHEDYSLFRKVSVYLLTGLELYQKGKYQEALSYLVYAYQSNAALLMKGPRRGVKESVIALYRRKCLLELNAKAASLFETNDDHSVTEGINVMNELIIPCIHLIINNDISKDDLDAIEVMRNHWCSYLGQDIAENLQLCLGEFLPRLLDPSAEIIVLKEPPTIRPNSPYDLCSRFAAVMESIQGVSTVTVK
In short: as §1

Measured: log2 ratio of Biotin-Ahx-Ub-VS probe labelling

Sequence of USP16 (Q9Y5T5 whole entry, looked up, the tested form may be a part): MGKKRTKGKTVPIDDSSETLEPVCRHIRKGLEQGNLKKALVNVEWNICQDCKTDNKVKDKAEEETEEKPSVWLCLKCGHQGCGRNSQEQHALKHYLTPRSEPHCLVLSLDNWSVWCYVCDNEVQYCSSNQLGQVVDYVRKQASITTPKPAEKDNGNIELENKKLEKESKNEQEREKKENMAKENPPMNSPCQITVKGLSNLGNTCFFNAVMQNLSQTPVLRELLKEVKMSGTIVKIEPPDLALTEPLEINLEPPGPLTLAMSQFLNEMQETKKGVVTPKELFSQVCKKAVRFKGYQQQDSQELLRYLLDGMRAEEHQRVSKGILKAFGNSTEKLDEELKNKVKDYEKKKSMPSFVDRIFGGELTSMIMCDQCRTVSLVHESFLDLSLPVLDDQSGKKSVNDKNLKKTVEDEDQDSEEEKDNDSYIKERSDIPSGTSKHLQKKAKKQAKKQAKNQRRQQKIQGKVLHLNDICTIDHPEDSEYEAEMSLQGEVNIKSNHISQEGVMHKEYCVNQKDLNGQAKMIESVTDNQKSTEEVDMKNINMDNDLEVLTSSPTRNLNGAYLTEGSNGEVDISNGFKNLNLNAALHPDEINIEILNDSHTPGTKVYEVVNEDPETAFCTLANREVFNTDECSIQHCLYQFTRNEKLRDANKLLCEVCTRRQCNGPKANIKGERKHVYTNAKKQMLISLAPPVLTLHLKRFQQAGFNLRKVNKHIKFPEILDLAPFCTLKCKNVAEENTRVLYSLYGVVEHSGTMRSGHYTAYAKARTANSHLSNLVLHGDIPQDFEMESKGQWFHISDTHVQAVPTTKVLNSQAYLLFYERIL
Sequence of USP24 (Q9UPU5 whole entry): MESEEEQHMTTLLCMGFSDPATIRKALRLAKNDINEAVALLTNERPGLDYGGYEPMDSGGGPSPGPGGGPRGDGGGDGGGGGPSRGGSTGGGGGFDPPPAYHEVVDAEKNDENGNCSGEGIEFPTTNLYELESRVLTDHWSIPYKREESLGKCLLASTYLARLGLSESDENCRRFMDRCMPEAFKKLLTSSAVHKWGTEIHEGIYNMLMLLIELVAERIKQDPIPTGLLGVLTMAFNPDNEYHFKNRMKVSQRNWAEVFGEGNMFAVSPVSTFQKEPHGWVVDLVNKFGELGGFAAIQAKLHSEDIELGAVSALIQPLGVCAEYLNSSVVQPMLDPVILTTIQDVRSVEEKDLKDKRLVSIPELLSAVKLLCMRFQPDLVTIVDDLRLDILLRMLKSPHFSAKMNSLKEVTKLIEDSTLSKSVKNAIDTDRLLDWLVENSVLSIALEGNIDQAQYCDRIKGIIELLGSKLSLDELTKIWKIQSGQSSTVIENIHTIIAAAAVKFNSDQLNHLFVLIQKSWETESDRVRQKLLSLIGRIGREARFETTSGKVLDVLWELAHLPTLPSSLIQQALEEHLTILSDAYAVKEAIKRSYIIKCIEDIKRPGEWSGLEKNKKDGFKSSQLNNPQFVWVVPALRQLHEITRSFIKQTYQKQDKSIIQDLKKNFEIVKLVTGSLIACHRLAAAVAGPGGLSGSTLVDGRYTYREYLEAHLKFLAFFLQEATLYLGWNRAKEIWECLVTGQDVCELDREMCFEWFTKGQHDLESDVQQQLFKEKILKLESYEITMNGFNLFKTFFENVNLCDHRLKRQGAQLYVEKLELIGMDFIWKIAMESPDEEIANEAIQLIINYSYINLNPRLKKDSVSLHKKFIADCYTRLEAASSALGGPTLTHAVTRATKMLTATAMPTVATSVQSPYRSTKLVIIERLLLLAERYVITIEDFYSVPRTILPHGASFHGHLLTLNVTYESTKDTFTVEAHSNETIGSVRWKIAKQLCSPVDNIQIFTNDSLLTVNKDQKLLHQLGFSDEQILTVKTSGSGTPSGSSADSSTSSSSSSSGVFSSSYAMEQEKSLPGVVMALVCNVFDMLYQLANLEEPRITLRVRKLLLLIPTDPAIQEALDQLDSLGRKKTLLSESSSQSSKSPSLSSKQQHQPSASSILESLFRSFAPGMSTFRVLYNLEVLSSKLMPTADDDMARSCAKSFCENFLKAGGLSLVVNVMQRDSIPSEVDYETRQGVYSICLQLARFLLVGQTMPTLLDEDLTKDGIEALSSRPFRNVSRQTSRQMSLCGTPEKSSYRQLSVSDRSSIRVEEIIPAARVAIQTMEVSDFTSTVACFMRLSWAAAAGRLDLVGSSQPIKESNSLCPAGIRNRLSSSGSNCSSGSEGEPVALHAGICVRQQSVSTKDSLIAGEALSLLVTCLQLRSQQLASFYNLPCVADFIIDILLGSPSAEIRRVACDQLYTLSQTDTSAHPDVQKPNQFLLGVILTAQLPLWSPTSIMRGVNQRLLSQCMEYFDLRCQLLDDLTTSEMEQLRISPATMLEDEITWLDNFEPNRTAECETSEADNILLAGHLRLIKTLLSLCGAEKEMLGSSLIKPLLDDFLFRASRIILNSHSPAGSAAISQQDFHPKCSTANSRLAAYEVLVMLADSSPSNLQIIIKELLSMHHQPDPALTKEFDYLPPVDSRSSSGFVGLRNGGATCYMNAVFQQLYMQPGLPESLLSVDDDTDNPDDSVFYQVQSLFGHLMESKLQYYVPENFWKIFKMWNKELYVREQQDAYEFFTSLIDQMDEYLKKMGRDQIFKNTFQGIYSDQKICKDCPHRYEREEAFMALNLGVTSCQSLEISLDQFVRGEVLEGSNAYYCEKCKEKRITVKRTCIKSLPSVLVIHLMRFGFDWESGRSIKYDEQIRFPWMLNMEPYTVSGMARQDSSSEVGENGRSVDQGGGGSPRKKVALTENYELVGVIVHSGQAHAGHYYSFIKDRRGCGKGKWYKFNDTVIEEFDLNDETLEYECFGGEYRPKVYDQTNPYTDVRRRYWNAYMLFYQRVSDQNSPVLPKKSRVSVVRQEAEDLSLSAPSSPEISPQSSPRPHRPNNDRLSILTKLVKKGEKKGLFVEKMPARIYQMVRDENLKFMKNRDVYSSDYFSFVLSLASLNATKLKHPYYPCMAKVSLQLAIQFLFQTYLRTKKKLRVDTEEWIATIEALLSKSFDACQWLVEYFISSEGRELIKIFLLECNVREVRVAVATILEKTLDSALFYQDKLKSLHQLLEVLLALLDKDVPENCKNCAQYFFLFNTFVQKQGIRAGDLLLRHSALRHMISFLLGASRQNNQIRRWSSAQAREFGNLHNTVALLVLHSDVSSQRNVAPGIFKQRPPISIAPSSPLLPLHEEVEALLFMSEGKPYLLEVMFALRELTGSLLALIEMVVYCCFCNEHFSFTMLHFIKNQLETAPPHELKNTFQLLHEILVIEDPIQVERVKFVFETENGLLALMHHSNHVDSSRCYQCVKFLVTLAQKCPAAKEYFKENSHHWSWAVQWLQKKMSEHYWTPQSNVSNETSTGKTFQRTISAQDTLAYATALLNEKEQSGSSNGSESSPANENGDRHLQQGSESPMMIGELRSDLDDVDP

COCC1C=CCCN1C(=O)CCl (stereo not given)
inactive: USP16 -0.0544 | USP19 -0.24 | USP24 -0.137 | USP25 -0.32 | USP28 -0.342
